Records with an inconclusive call do not appear. Calls of active or inactive are those of the source. Unless noted, the call rests on the fitted dose curve; in most records, active means well fitted curve in either direction with a large enough effect (not every such curve was filed as active); inconclusive means small, poorly fitted or top-dose-only effect, or another doubt; inactive means flat fitted curve, though single readings scatter. Where only a bound is given, the exact number is not on record here.

The target of test [1] is Lysosomal acid glucosylceramidase (Homo sapiens) (UniProt P04062). As to the kind of experiment: Glucocerebrosidase-p2 (AID 348; in the data active means potency below about 10 µM; further: potency means the concentration at half of the fitted maximal effect). Particulars: purified GBA, blue fluorogenic substrate, 40 min. The gist of the method:
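Compounds titrated from 0.6 nM upwards against 0.2 nM enzyme in pH 5.9 citric acid/KH2PO4, taurocholate, tween-20; blue fluorogenic substrate 80 uM, 40 min room temperature, stopped and read Ex 365/Em 440 for AC50.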

Test [2] is described as follows: AP1 Signaling Pathway (AID 357). Further: on the % scale 0 is the no-effect control and ±100 the full control effect. Particulars: ME-180 AP-1-bla reporter, EGF-induced, beta-lactamase ratio, 5 h; at 7.69 µM (top of the series) unless noted. The gist of the method: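 Modulation of EGF-driven AP-1 transcription was assessed with a beta-lactamase reporter in ME-180 cells. Compound and EC50 EGF were co-incubated 5 hours at 37 °C before 2.5-hour CCF4 loading at room temperature and dual-emission reading.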

The target in test [3] is Cytochrome P450 1A2 (Homo sapiens) (UniProt P05177). As to the kind of experiment: p450-cyp1a2 (AID 410; calls by dose curve; further: potency means the concentration at half of the fitted maximal effect;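 on activity change, negative = inhibition: -100% = full effect of reference inhibitor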). Particulars: recombinant CYP1A2, luciferin-ME demethylation, luminescence; series mostly up to 57 µM. The essentials: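 Luminescent readout of luciferin formed from Luciferin-ME by human CYP1A2; data normalized against complete inhibition by 57 uM furafylline. Enzyme 20nM, substrate 100uM at Km, 100mM KPO4 buffer, 60 min reaction at room temperature.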

Test [4] in a line: Stat Signaling Pathway (AID 446).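 Further: ME-180 cervical cancer cells given 40 pM IL-6 alongside compound; SIE-controlled beta-lactamase reporter measured as 460/530 nm FRET emission ratio; on the % scale 0 is the no-effect control and ±100 the full control effect.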 Particulars: ME-180 SIE beta-lactamase reporter, IL-6 stimulated, 5 h; at 7.69 µM (top of the series) unless noted. The essentials: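 ME-180 cells carrying a SIE-driven beta-lactamase reporter are stimulated with 40 pM IL-6 for 5 h at 37C in the presence of compound. The 460/530 nm FRET substrate ratio is read after 2.5 h at RT. Data are normalised to 300 pM IL-6 and to 125 nM JAK inhibitor controls.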

Test [5] concerns the target Glucocorticoid receptor (Homo sapiens) (UniProt P04150). As to the kind of experiment: GR-EFC Redistribution (AID 451; calls by dose curve; further: potency means the concentration at half of the fitted maximal effect). The note with it: CHO-K1 GR-EFC translocation, beta-gal luminescence, 2 h. The gist of the method:
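CHO-K1 cells stably expressing nuclear-localized β-gal enzyme acceptor and GR fused C-terminally to the enzyme donor fragment; ligand-driven nuclear translocation restores β-gal by complementation. Compounds titrated up to 46 uM final, 2 h at 37 °C; luminescence read.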

Test [6] concerns the target Mitogen-activated protein kinase 10 (Mus musculus) (UniProt Q61831). As to the kind of experiment: JNK3 AlphaScreen Assay (AID 530).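 Further: kinase came from lysate of stimulated human HepG2 cells; signal reports phosphorylation of biotinylated GST-cJun 1-79 at Ser73 with 10 µM ATP; on the % scale 0 is the no-effect control and ±100 the full control effect.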 Particulars: JNK3 lysate, c-Jun phosphorylation; series mostly up to 57.1 µM. The gist of the method: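 Inhibitors reduce antibody binding to phosphorylated biotin-cJun, lowering AlphaScreen luminescence. Lysates from HepG2 cells pre-activated by IL-1beta plus TNF-alpha supplied JNK3; compounds were titrated.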
On the technique in general: Bead proximity is the source of the signal in Alpha formats.

Test [7] deals with 3',5'-cyclic-AMP phosphodiesterase 4B (Homo sapiens) (UniProt Q07343). As to the kind of experiment: qHTS Assay for Inhibitors of PDE-IV (AID 607; active means well fitted activation curve with a large enough effect in the main read-out, with a control signal flat, not every such curve was filed as active; further: % of control where 0% means no effect). The note with it: HEK293 ACTOne CNG channel cells, membrane potential fluorescence; series mostly up to 22.9 µM. The essentials:
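HEK293 ACTOne cells with CNG channel (1000/well), endogenous PDE4; membrane potential dye, compounds up to 22.9 uM final. Fluorescence Ex 535/Em 590; RO 20-1724 (100 uM final) as reference.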
A general note: In qHTS, concentration-response curves come from the screen itself.

Test [8] addresses Cytochrome P450 3A4 (Homo sapiens) (UniProt P08684). As to the kind of experiment: qHTS Assay for Inhibitors and Substrates of Cytochrome P450 3A4 (AID 884; active means well fitted curve in the direction sought with a large enough effect; an effect the other way counts as inactive or inconclusive; further: nearly all actives have a fitted effect of over 50% in size; further: potency means the concentration at half of the fitted maximal effect). The note with it: recombinant CYP3A4, Luciferin-PPXE luminescence; series mostly up to 57.1 µM. The essentials:
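20 nM human CYP3A4 with 25 uM Luciferin-PPXE (at KM) in 200 mM KPO4, preincubated 10 min with compound; NADPH regeneration started a 60 min RT reaction. Luciferin detected by luminescence, normalized to 57 uM ketoconazole as full inhibition.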

The nature of test [9]: qHTS Assay for Identification of Small Molecule Agonists for Hypoxia Response Element Signaling Pathway (AID 914; active means well fitted activation curve with a large enough effect in the signal ratio, with a control signal flat, not every such curve was filed as active; the % refers to the signal ratio; further: % of control where 0% means no effect). The note with it: ME-180 (cervical carcinoma) HRE-bla reporter, beta-lactamase ratio, CoCl2, 17 h; activation: stronger effect = higher value. The essentials: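 AC50 values come from titration-series %Activity, taken as the 460/530nm ratio of CCF4 fluorescence (excitation 405nm). CellSensor HRE-bla ME-180 cells were treated 17 hours at 37 C with compound plus an EC50 level of CoCl2.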

Test [10] is described as follows: qHTS Assay for Lipid Storage Modulators (AID 1519; calls by dose curve). The note with it: Drosophila S3 cells, BODIPY lipid droplet/cell ratio, laser cytometry, cells loaded with oleic acid; for activity change, negative = inhibition: at 57.5 µM (top of the series). The gist of the method:
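Cells seeded at 5,000 per well were treated with compounds over a concentration series and loaded with oleic acid (400 uM, as added). Lipid droplet fluorescence (488 nm excitation, 500-530 nm channel) was read by laser-scanning cytometry and normalized to 20 uM Triacsin C.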

Test [11] in a line: Primary qHTS for small molecule stabilizers of the endoplasmic reticulum resident proteome: Secreted ER Calcium Modulated Protein (SERCaMP) assay (AID 1508630; active means well fitted curve in the direction sought with a large enough effect; an effect the other way counts as inactive or inconclusive; further: on the % scale 0 is the no-effect control and ±100 the full control effect). Particulars: SH-SY5Y GLuc-SERCaMP (Gaussia luciferase released on ER calcium loss) secretion, thapsigargin, luminescence; series mostly up to 38.4 µM. The essentials:
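GLuc-SERCaMP-expressing SH-SY5Y cells, pretreated 16 h with compound, are challenged with thapsigargin to empty ER calcium stores; after 4 h, coelenterazine is added directly to the medium and luminescence is imaged.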

Test [12] addresses Cytochrome P450 3A4 (Homo sapiens) (UniProt P08684). As to the kind of experiment: qHTS Assay for Activators of Cytochrome P450 3A4 (AID 885; active means well fitted curve in the direction sought with a large enough effect; an effect the other way counts as inactive or inconclusive; further: nearly all actives have a fitted effect of over 65% in size; further: potency means the concentration at half of the fitted maximal effect). Particulars: recombinant CYP3A4, Luciferin-PPXE luminescence, 60 min; series mostly up to 57.1 µM. The gist of the method: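 Human CYP3A4 (20 nM) with Luciferin-PPXE at 25 uM (its KM) in 200 mM KPO4; 10 min compound preincubation, then NADPH regeneration and 60 min reaction at RT. Luciferin read by luminescence; normalized to 57 uM ketoconazole full inhibition.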

For test [13], the target named is Cytochrome P450 2D6 (Homo sapiens) (UniProt P10635). As to the kind of experiment: qHTS Assay for Inhibitors and Substrates of Cytochrome P450 2D6 (AID 891; active means well fitted curve in the direction sought with a large enough effect; an effect the other way counts as inactive or inconclusive; further: potency means the concentration at half of the fitted maximal effect; nearly all actives have a fitted effect of over 60% in size). The note with it: recombinant CYP2D6, luciferin-ME EGE luminescence; series mostly up to 57.1 µM. The gist of the method: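 Human CYP2D6 (5 nM) with 30 uM Luciferin-ME EGE (at Km) in 100 mM KPO4, compound preincubated 10 min, then NADPH regeneration system for 60 min at room temperature. Luciferin read by luminescence; normalized to 1.43 uM quinidine.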

[14] abbreviates: measured here: cell count channel max response.
[15] abbreviates: measured here: lipid channel max response.

Glucocorticoid receptor (Homo sapiens), sequence (P04150 whole entry, looked up, the tested form may be a part): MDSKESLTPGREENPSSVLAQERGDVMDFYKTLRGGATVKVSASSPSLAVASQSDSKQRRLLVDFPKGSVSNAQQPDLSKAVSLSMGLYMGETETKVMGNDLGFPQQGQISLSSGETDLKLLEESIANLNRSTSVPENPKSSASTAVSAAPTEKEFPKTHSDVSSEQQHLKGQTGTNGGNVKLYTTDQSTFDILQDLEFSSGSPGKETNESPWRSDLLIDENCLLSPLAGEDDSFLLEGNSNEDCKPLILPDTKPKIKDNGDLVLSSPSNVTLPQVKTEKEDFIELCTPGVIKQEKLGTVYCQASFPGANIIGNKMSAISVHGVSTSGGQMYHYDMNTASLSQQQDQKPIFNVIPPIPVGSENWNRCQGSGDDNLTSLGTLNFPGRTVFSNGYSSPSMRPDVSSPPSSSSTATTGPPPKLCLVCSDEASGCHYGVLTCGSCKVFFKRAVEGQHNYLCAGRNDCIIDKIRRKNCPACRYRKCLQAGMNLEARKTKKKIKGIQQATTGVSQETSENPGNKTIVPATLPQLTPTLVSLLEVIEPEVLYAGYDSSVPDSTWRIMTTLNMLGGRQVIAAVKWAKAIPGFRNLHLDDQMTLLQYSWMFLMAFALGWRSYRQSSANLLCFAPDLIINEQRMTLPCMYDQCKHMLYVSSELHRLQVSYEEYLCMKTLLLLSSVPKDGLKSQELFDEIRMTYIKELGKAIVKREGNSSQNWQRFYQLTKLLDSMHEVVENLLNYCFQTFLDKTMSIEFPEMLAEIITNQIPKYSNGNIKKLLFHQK
3',5'-cyclic-AMP phosphodiesterase 4B (Homo sapiens), sequence (Q07343 whole entry, looked up): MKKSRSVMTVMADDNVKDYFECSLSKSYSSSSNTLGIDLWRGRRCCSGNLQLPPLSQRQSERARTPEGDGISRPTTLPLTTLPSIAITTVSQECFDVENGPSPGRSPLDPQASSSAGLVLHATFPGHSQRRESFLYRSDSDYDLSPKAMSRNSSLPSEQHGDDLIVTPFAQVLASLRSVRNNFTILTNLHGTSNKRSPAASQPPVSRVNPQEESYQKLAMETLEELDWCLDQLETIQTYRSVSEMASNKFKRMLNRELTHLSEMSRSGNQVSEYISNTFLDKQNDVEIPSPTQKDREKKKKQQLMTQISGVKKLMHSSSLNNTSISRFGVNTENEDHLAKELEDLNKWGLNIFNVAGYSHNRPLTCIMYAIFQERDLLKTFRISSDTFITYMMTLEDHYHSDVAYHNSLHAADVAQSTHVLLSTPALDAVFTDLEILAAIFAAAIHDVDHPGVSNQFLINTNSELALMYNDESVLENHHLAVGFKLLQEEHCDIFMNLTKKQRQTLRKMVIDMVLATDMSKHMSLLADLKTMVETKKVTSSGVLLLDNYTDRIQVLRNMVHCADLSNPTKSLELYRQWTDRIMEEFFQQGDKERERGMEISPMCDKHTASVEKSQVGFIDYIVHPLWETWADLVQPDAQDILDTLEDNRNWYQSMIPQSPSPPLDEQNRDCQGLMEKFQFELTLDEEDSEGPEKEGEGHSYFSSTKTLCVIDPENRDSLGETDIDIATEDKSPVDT
Cytochrome P450 3A4 (Homo sapiens), sequence (P08684 whole entry, looked up): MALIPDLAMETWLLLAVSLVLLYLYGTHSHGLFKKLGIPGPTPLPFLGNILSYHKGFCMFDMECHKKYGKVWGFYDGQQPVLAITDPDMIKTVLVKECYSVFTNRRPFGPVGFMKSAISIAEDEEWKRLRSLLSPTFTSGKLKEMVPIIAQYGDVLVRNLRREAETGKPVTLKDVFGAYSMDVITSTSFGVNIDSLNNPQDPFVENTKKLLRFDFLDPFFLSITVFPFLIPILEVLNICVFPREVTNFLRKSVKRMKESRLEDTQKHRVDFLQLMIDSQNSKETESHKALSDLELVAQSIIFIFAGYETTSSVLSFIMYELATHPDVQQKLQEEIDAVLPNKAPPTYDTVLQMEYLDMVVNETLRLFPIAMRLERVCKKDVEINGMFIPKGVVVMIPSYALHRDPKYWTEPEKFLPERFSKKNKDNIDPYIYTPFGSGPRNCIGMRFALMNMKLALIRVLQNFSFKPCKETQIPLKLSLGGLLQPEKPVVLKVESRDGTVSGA
Cytochrome P450 1A2 (Homo sapiens), sequence (P05177 whole entry, looked up): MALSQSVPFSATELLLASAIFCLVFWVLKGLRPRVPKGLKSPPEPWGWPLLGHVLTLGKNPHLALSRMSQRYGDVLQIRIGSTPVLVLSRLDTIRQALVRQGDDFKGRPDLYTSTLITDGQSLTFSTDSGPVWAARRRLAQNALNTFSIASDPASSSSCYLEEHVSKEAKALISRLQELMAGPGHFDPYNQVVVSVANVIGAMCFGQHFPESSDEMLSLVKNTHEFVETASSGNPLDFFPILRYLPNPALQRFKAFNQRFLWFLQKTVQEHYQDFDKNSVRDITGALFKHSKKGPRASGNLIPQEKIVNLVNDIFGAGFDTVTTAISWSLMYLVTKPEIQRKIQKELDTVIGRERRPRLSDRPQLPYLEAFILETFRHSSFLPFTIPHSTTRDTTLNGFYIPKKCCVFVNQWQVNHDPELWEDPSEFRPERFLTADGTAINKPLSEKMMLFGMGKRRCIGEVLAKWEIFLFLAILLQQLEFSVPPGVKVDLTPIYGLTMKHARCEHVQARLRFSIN
Lysosomal acid glucosylceramidase (Homo sapiens), sequence (P04062 whole entry, looked up): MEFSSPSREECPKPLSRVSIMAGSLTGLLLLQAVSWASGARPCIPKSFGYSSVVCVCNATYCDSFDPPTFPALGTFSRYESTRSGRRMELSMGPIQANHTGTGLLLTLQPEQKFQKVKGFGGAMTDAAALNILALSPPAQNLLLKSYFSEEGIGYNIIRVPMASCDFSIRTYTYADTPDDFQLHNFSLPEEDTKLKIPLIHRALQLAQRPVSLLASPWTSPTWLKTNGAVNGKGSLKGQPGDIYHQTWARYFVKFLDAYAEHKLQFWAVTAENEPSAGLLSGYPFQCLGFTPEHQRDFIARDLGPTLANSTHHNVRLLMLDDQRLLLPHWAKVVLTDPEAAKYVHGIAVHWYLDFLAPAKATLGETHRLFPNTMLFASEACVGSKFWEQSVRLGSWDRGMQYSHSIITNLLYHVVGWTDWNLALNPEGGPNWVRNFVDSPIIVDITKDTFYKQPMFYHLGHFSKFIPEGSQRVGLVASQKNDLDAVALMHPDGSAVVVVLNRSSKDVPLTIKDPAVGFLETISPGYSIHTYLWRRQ
Cytochrome P450 2D6 (Homo sapiens), sequence (P10635 whole entry, looked up): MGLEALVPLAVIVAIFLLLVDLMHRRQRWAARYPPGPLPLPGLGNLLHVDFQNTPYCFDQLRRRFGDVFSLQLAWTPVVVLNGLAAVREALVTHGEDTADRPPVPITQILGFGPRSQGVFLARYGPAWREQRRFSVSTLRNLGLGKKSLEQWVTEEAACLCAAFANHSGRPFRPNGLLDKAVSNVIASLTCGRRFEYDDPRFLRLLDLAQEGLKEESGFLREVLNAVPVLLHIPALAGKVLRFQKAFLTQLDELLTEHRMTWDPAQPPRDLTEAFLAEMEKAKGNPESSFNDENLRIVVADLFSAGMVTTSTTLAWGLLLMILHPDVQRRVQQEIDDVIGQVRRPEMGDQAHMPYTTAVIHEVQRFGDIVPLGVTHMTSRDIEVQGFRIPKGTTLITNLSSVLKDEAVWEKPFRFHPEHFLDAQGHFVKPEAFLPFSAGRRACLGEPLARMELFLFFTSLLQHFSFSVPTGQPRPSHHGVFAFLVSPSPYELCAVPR

As for `O=C(c1ccco1)N1CCC2(CCN(Cc3nccs3)CC2)CC1`, the results for the Potency in [1] and in test [5] were > 11.4 µM (inactive) and > 46 µM (inactive), respectively. In addition, the activity change, negative = inhibition in test [2] was 5.22% (inactive); in test [10], 1% (inactive). The Potency result in test [3], in [6], in [7] and in test [8] was “inactive” each time. In addition, in test [4], the activity, negative = inhibition is 4.68% (inactive). Further, the activation in [9] was -9.81% (inactive). The max response turned out to be 8.57% in [10] (setting [14]) and 12.6% in test [10] (setting [15]). Besides, the result in test [11] was inactive.
Take `COc1ccccc1CN1CCCC2(CCN(C(=O)c3c(C)noc3C)CC2)C1`: the figures for the Potency in test [1] and in test [5] were > 11.4 µM (inactive) and > 46 µM (inactive), respectively. Also, the activity change, negative = inhibition in test [2] was -9.04% (inactive); in test [10], 1.7% (inactive). In addition, the Potency entry in test [3], in test [6], in test [7] and in test [12] was “inactive” throughout. Also, in [4], the activity, negative = inhibition was -7.32% (inactive). Moreover, the max response is 14.6% in [10] (setting [14]) and 17.9% in test [10] (setting [15]). Also, the result in [11] was inactive.
As for `O=C(Nc1cccc(F)c1)N1CC[C@@]2(CCCN(C(=O)c3cc(C(F)(F)F)cc(C(F)(F)F)c3)C2)C1`, the Potency in test [1] is > 11.4 µM (inactive); in [5] it was > 46 µM (inactive). In addition, the activity change, negative = inhibition in test [2] is -8.61% (inactive); in test [10], 5.77% (inactive). In addition, the Potency result in [3], in [6], in [7] and in [12] was “inactive” throughout. In addition, in [4], the activity, negative = inhibition was -4.49% (inactive). Besides, the max response was -3.02% in test [10] (setting [14]) and 6% in test [10] (setting [15]). For the same compound, the outcome in [11] was inactive.
`O=C(c1ccncc1)N1CCC2(CCN(Cc3ccncc3)CC2)CC1`: the figures for the Potency in [1] and in [5] were > 11.4 µM (inactive) and > 46 µM (inactive), respectively. Besides, the activity change, negative = inhibition in test [2] is 7.83% (inactive); in test [10], 4.23% (inactive). Moreover, the Potency entry in test [3], in [6], in test [7] and in test [12] was “inactive” throughout. Further, in test [4], the activity, negative = inhibition was -5.41% (inactive). For the same compound, the results for the max response in test [10] (setting [14]) and in test [10] (setting [15]) were 14.3% and 23.1%, respectively. In test [11], the result was inactive.
Consider `Cn1cccc1C(=O)N1CCC2(CC1)CN(c1ccccn1)C2`, for which the Potency in [1] was > 11.4 µM (inactive); in [5] it was > 46 µM (inactive); in [12], 12.6 µM (active). Also, the activity change, negative = inhibition in [2] was 2.02% (inactive); in test [10], 5.7% (inactive). The Potency result in test [3], in test [6], in test [7] and in test [8] was “inactive” in each case. Also, the activity, negative = inhibition in [4] is -6.36% (inactive). Moreover, the max response turned out to be 7.05% in test [10] (setting [14]) and 13.8% in test [10] (setting [15]). Besides, in [11], the outcome was inactive.
As for `COc1ccccc1CN1CCCC2(CCN(C(=O)c3ccncc3)CC2)C1`, the Potency in test [1] is > 11.4 µM (inactive); in [3], 20 µM (active); in test [5], > 46 µM (inactive); in test [8], 6.31 µM (active); in [13] it was 3.16 µM (active). The activity change, negative = inhibition is -0.588% (inactive) in [2] and 1.58% (inactive) in [10]. Besides, the activity, negative = inhibition in [4] is 1.91% (inactive). Also, the Potency result in [6], in test [7] and in test [12] was “inactive” throughout. In addition, the activation in test [9] is 3.13% (inactive). Moreover, the results for the max response in [10] (setting [14]) and in [10] (setting [15]) were 5.27% and 9.4%, respectively. Further, in [11], the outcome was inactive.
With `CN1CC[C@@]2(CCCN(C(=O)c3cc(C(F)(F)F)cc(C(F)(F)F)c3)C2)C1`, the Potency in test [1] is > 11.4 µM (inactive); in [5] it was > 46 µM (inactive). Besides, the activity change, negative = inhibition is -0.328% (inactive) in [2] and 1.24% (inactive) in test [10]. Moreover, the Potency result in test [3], in [6], in [7] and in [12] was “inactive” each time. In addition, the activity, negative = inhibition in test [4] was 13.1% (inactive). In addition, the figures for the max response in test [10] (setting [14]) and in [10] (setting [15]) were -1.13% and 2.81%, respectively. Besides, in test [11], the outcome was inactive.

The values are drawn from PubChem BioAssay (NCATS).
